54 compounds from PubChem BioAssay AID743126 (The Scripps Research Institute Molecular Screening Center, 2013) can be followed below.

By inhibition is commonly meant the drop in the measured response relative to a control, in per cent.

The whole screen tested about 370,000 compounds, of which about 2,100 (0.57%) were called active.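 How the source made its calls: active means inhibition above mean plus 3 SD of compounds lying within the high and low control bounds (cut at about 19% in these data); inactive means the rest.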 The entries come from a sample that favours actives as a whole.

Sequence of Group 3 secretory phospholipase A2 (Homo sapiens) (Q9NZ20 whole entry, looked up): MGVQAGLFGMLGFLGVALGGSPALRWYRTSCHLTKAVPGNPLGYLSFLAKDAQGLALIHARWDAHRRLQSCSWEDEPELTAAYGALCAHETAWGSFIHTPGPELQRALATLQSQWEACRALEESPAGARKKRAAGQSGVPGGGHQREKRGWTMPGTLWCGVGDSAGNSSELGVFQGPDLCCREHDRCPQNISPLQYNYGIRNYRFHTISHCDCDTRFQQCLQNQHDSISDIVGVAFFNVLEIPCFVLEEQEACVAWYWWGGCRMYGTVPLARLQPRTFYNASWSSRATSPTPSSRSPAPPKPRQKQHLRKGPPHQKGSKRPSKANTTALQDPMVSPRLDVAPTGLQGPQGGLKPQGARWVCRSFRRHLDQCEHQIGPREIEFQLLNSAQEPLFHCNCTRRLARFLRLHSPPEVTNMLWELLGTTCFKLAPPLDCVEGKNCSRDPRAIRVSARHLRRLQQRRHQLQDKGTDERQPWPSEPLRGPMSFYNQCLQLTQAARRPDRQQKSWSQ

This test has as its target Group 3 secretory phospholipase A2 (Homo sapiens) (UniProt Q9NZ20). As to the kind of experiment: HGIII-sPLA2 enzyme inhibition – biochemical, QFRET, BODIPY PC-A2 liposome substrate, primary screen (AID 743126).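 Further: 0% = median of test compound wells and 100% = no enzyme DMSO wells.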 The note with it: QFRET BODIPY PC-A2 liposome hydrolysis, fluorescence; at 12.2 µM; hits give high values.
Consider `C[C@H](C(=O)N(C)c1ccccc1)[C@@H](O)c1ccc(Cl)cc1`, for which the inhibition was -2.63% (inactive). Regarding `COc1cc(C(=O)NNC(=O)c2ccc(S(=O)(=O)N3CCCCC3)cc2)cc(OC)c1OC`, the inhibition is -8.86% (inactive). Take `Nc1ccc2nn(-c3ccc(Cl)cc3)nc2c1`: the inhibition was 0.58% (inactive). Consider `CC(=O)/C(=N\Nc1ccc(Cl)cc1Cl)Sc1cccc2cccnc12`, for which the inhibition is 20.9% (active). On to `Nc1[nH]c(C(=O)c2ccccc2)c(-c2ccc(Br)cc2)c1C(=O)NC1CC1`, for which the inhibition is 25.4% (active). `C=CCN1C(=O)[C@@H](CC(=O)NCCCOCCCC)[C@]2(C(=O)OCC)CCCCC/C=C/12`: the inhibition was -8.97% (inactive). Consider `Cc1ccc(C)c(S(=O)(=O)Nc2cc(C)on2)c1`, for which the inhibition was 6.47% (inactive). Turning to `C=C1C(C(C)C)N(C)C2=NC(c3ccccc3)CC(=O)N12` (centres undefined), the inhibition is 0% (inactive). Turning to `C=CCN1C(=O)[C@@H](CC(=O)N2CCN(C(=O)OCC)CC2)[C@]2(C(=O)OCC)CCCCC/C=C/12`, the inhibition was 3.8% (inactive).

Regarding `COC(=O)[C@]12C[C@H](CC(=O)N3CCN(C(=O)C4CC4)CC3)C(=O)N(CCC3=CCCCC3)C1=C[C@H](C(C)C)O[C@@H]2C1CC1`, the inhibition was 4.41% (inactive).

For the compound `CN(C)C(=S)Nc1ccc(Br)cc1Cl`, the inhibition is 1.77% (inactive).

For `COC(=O)c1ccccc1-n1cc(COC(=O)NCCc2ccccc2)nn1`, the inhibition is 6.94% (inactive). Regarding `CC(C)CNC(=O)OCc1cn(Cc2ccc(F)cc2)nn1`, the inhibition was 1.52% (inactive).

For `COC(=O)C(C)n1cnc2c(nnn2-c2ccc(F)cc2)c1=O` (centres undefined), the inhibition was 21.6% (active). Next, `O=C(NNc1cc(Cl)cc(Cl)c1)c1c(F)cccc1Cl`: 3.94% (inactive). Regarding `Cc1cccc(C)c1NC(=O)CN1C(=O)C(C)Oc2ccccc21` (centres undefined), the inhibition is 20.8% (active). With `N#Cc1ccccc1OC[C@@H](O)CN1CCC(C(O)(c2ccccc2)c2ccccc2)CC1`, the inhibition is -25.3% (inactive). For `Cc1ccc(S(=O)(=O)N2CCOCC2)cc1C(=O)Nc1ccccc1N1CCCC1`, the inhibition is 1.07% (inactive). Consider `O=C(CC(=O)N/N=C\c1cccc(Cl)c1Cl)NCc1ccccc1`, for which the inhibition was -20.8% (inactive).

Take `O=C(CSc1nnc(-c2ccccc2)n1Cc1ccco1)Nc1ccccc1-c1ccccc1`: the inhibition was -10.1% (inactive).

Take `Nc1[nH]c(C(=O)c2ccc(Br)cc2)c(-c2ccc3c(c2)OCO3)c1C(=O)NCCc1c[nH]c2ccccc12`: the inhibition was -43.9% (inactive). In the case of `CCCCNC(=O)C[C@H]1C(=O)N(Cc2ccc(OC)cc2)C2=CCCC[C@@]21C(=O)OCC`, the inhibition is 12.9% (inactive). Turning to `COc1cc2c(cc1OC)C(c1ccccc1Br)NC(=O)C2` (centres undefined), the inhibition is 13.2% (inactive). Take `CC(c1c[nH]c2ccccc12)c1c(-c2ccccc2)n(C)c2ccccc12` (centres undefined): the inhibition was -21.1% (inactive). Next, `COCCn1c(SCC(=O)Nc2cc(Cl)ccc2OC)nc2c(c1=O)SC(C)C2` (centres undefined): -0.04% (inactive); `COC(=O)C1CN(Cc2ccc(F)cc2)CCS(=O)(=O)N1Cc1ccc(Cl)cc1` (centres undefined): 0.13% (inactive).

Turning to `O=C(/C=C/c1c(Cl)cccc1Cl)NCc1ccccc1`, the inhibition was 20% (active). Turning to `C[C@H]1CCC/C=C/C(=O)c2c(O)cc(O)cc2CC(=O)O1`, the inhibition is 4.76% (inactive). In the case of `NC(c1csc(NC(=O)Nc2cccc(C(F)(F)F)c2)n1)C1CCCCC1` (centres undefined), the inhibition is 6.78% (inactive). Consider `CCn1c(SCC(C)=O)nc2sc3c(c2c1=O)CCCC3`, for which the inhibition was -63% (inactive). Turning to `Nn1c(SCC(=O)Nc2cccc3ccccc23)nnc1-c1cc(-c2ccc(F)cc2)n[nH]1`, the inhibition was -0.61% (inactive). Next, `COc1ccccc1C(=O)NC1CCCCN(C(C)C)C1=O` (centres undefined): 12.1% (inactive); `CN(C)c1ccc(NC(=O)NC2CCCCN(Cc3ccc(Cl)cc3)C2=O)cc1` (centres undefined): 20.4% (active); `COc1ccc(C(=O)NN2C(=O)C3C(c4ccccc4)C=CC(c4ccccc4)C3C2=O)cc1` (centres undefined): -36.3% (inactive). For `O=C(COc1ccc(S(=O)(=O)NCCc2ccccc2)cc1)N1CCCC1`, the inhibition was -5.12% (inactive). With `O=C(NCCOc1ccccc1)c1ccccc1F`, the inhibition was 8.32% (inactive).

For the compound `COc1ccc(Cn2ccc3ccc(-c4ccc5ccn(Cc6ccccc6C)c5c4)cc32)cc1`, the inhibition is 3.9% (inactive). Then `Cc1cccc(N2CCN(c3ccc(NC(=O)/C=C\C(=O)O)cc3)CC2)c1`, with 20.7% (active).

Regarding `O=C(NCC(=O)N1CCN(c2ncc(C(F)(F)F)cc2Cl)CC1)c1ccc(Br)o1`, the inhibition is -1.88% (inactive).

For the compound `Cc1cc(C(=O)NN=C/C=C/c2ccco2)n[nH]1`, the inhibition is 13% (inactive). For the compound `NS(=O)(=O)c1ccc(CCNC(=O)NC2CCCCC2)cc1`, the inhibition was 20.7% (active). As to `Cc1cccc(C(=O)NC(=S)N(C)C2CCCCC2)c1`, the inhibition is 7.08% (inactive).

For `COc1ccc(/C=C2\CC3(OC(C)=O)CCCN2C3)cc1` (centres undefined), the inhibition is 2.59% (inactive). `COc1ccc(C(=O)NCCSc2ccccc2C)cc1`: the inhibition was -6.45% (inactive). Turning to `Cc1cc(=O)[nH]c(SCC(=O)Nc2ccc(Cl)cc2C)n1`, the inhibition is 1.76% (inactive).

For `CC(C)(C)NC(=O)C(c1cccnc1)N(C(=O)c1cnco1)c1ccc(C(C)(C)C)cc1` (centres undefined), the inhibition is -5.08% (inactive).

For the compound `COc1cc(/C=C/C(=O)n2cnc3ccccc32)cc(OC)c1OC`, the inhibition was 11.9% (inactive). In the case of `COc1ccc(CSc2nnc(-c3cccc(C)c3)n2C)cc1`, the inhibition was 11.9% (inactive).

On to `O=C(NNC(=S)NCCCN1CCOCC1)c1ccncc1`, for which the inhibition was -1.42% (inactive). With `COc1ccc(-n2c(SCC(=O)NC3CCCC3)nnc2-c2ccncc2)cc1`, the inhibition is 12.7% (inactive). Then `Cc1cccc(NC(=S)NCc2ccc3[nH]c4c(c3c2)CCCC4)c1`, with -9.81% (inactive); and `CNC(=S)N/N=C/c1ccc(OCc2ccccc2)c(Br)c1`, with 0.16% (inactive).

`CC(NC(=O)COC(=O)Cn1cc(C(F)(F)F)ccc1=O)c1ccccc1` (centres undefined): the inhibition is 19.8% (active). Take `CSc1ccccc1NC(=O)CN(C)CC(=O)Nc1ccc(Cl)cc1[N+](=O)[O-]`: the inhibition is -3.92% (inactive).
